# Molecular target: T1, ETS1 (UniProt P14921)
# T1 sequence: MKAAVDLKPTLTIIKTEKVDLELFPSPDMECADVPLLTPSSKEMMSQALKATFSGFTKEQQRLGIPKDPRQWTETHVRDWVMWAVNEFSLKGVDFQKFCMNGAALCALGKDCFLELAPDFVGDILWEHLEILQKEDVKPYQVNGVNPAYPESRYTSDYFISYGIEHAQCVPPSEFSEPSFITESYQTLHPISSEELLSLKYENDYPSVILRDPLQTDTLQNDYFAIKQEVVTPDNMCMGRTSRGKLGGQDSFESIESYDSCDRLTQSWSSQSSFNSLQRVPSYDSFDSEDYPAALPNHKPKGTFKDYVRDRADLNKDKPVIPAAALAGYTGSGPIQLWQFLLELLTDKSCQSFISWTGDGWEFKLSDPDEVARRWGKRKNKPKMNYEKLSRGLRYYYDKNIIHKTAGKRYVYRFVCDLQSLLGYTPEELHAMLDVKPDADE
# Assay: ETS1 binding intensity (PBM fluorescence) in presence of RUNX1, normalised to ETS1-only experiment (arbitrary fluorescence units); higher = stronger binding
# Conditions: ETS1 concentration 1 nM; RUNX1 concentration 25 nM
# Method: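 Cooperative genomic-context PBM: 36-bp genomic probes with neighbouring ETS1 and RUNX1 sites, double-stranded on Agilent 4x180k arrays. Full-length recombinant human ETS1 (1 nM) was incubated alone or with RUNX1 (25 nM) and detected with anti-ETS1 antibody plus Alexa488 secondary. Value is the median fluorescence intensity over 4 replicate spots; the ETS1+RUNX1 data were normalised to the ETS1-only data using probes without RUNX1 sites. The 36-bp variable region sits on the array probe with constant linker/primer flanks that are not printed.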
row,Sequence,ETS1 binding intensity
1,CCCTTCCGCGTGGGTTGCACCTGCTAACCACAGAGC,866
2,GAGCCGGAAGTGAAGGAGGGCTTGTGGGAGATGGAG,3090
3,AAAGGGCAGACTTCCCTGCCCACATCTCTGCTCCTG,359
4,TGGAAGGCCGGAAAAGGTTTACCACCACACTCCGGT,3690
5,GCCGGGCACCCCGGAAGACCGCTGGGAACCGGCTTT,1070
6,CAGCACGCAGGAAGCACATGTGGTGGGGCTCTTCCA,759
7,TTTCTGAAACCCTCAGGATGTGGGTTTTCACACTGT,6900
8,CCAGCCGGAAGCCCCGCCCCCTAGAGGCACCGCGGA,962
9,TTTCCACTTCCTGTTCTACTTGTGGCTACTGACTCA,2890
10,CCGCCGCGCGCCGGATGCTAAGACCGCGATTTCCCC,7590
11,CAAGAGGAACCGGAACTTTGGAAACCACATTCTTAT,4800
12,CCATGAGGAGGGAGGAAATAGTGGTACGAGGGCTGC,1040
13,GCAGAGAGATTGGCCGGATGCGGTGGCTCACGCCTT,8930
14,GCTGTGCCGGCAGGATGTGGTCTTTGGTTTCTGTTT,12300
15,GCCACAGCCGGAAGCAGGCTGACCACAAGTGCTAAG,18700
16,CAGGCCTTTCCTGCTATCGTTTGTGGTTTGAGCAGT,1120
17,GGCGGTGACCGGAAGAGCTGAGTCACCGCAGGCGAC,11300
18,TGTTTGTTTCCGAAGATTAGCCAGCCTGCGGTAGAG,605
19,TTACGTTAAGGAGGAAACTCTGTGGTTAAACTGTAG,2050
20,ACAGCTCACACAGGAAATACAAACCTCAAAAAGCAA,7480

row,Sequence,ETS1 binding intensity
1,GGTACCAAGGGCAGAGGATGTGGTGAGGTGTGGAGG,3140
2,ACAGACCAGGGGATTTCCTGTGGGTGGAGTCCTCAG,771
3,AGGGCATAAACAGGATGTGGTGTTGGATGAAACCTT,7490
4,ACACTGGCCGGAAGGGGCGGGACCGCGAGTTAAGAG,2380
5,TGGCTGTTCAGCCTTCCGCTTGTGGCTCCACCCCCG,493
6,AGGTTGAAAGCACTTCCGCTGCGGCCCCCGTAGGAA,3460
7,CCGTGGAAGGAAACGCTGCCAACCGCAACAGAAATG,2770
8,AGGTACCAGGCCCGGAAACCACGGAAAGGGGAACTT,5500
9,CGGGTTGGGCAGGAAGCAGCATGACCGCAGTGGGTC,17000
10,CCAAAAAGGAAGGAAACCAGAAAGCCACAGAATGGT,1200
11,CTTACAGATAAGGAAACTGAGGTTAAAATGTAGGGG,656
12,CGAGGGAGCCGGAAAGATGGTGGTTACCAGATCTGC,992
13,GGCAACCGGCCCCGGAAGTTGCGGCAGGTGCGTCCA,8090
14,CCCACAGGAAATCCCCTGGTCTGTGGCGCCTCTGAT,823
15,GCAAAGATACATCCTTCTCCCCACAGACTAAGTTTC,412
16,AGGGCATTTCCTTTGGGGCTGGTGGTCACGGACAAC,381
17,CCTGTCCGGAAGTCCTGAGAGGGAATCGCCCGCAAA,5360
18,TCCTCCATGCAGGAAAACCTCTGTGGTCTGGGAGCT,1230
19,GGACGCTTCCGGTGGAAGGGAGCTGTTGCGGGGCTT,1660
20,CCACGTAAAGGCGGAAGCGGTTGAGTGGACGCCATC,4150

# From the supplement of paper PMC10681739
